14 compounds from PubChem BioAssay can be followed below.

The nature of assay [1]: inhibitors of TNFa-induced NFkB p65 translocation, primary screen, imaging, HUVEC, MLSMR starter and 10KST1 sets (AID 438).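 Further: compound added about 3h40 before a 20 min TNFalpha stimulation.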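 On inhibition: signal is the nuclear over cytoplasmic p65 intensity ratio per well.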 The note with it: HUVEC TNFa-induced p65 nuclear translocation; cell count: measured here: nuclei count (cytotoxicity indicator), at 2.08 µM; inhibition: at 2 µM, stronger effect = higher value, 0% TNFa-plus-vehicle, 100% no-TNFa wells.
The nature of assay [2]: reduction of polyQ htt aggregates in cells – imaging, exon1htt(103Q)mCFP cells, high-content imaging, primary screen (AID 483;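 active means visual image review flags a hit and inhibition of aggregation exceeds 20%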;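 further: compound exposure lasted 3 days before fixation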;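 on nuclei count: percent of the per-plate median nuclei count of sample wells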). The note with it: exon1htt(103Q)mCFP cell line, aggregate imaging, at 2 µM; inhibition of aggregation: stronger effect = higher value; nuclei count: measured here: cell count, toxicity.
Assay [3] can be described thus: endothelial E-selectin expression blockers – imaging, HUVEC, immunofluorescence, MLSMR starter and 10KST1 sets, primary screen (AID 487;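 active means visually confirmed hit in the image check and inhibition above 20%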;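 on inhibition: signal is fraction of cell area covered by stained E-selectin grains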;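 on nuclei count: 100% = median nuclei count of all wells on the same plate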). The note with it: HUVEC TNFalpha-induced E-selectin immunofluorescence imaging, at 2 µM; inhibition: stronger effect = higher value; nuclei count: measured here: cell number, toxicity.
The target of assay [4] is Voltage-gated potassium channel subunit beta-2 (Rattus norvegicus) (UniProt P62483). Put plainly: inhibitors of rat Kvbeta2 reductase activity – biochemical, NADPH fluorescence, primary screen (AID 622;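 active means fluorescence slope higher than the sample average by over 3 SD, cut at about -0.22 in these data, passing the limit was not always enough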;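 further: slope of raw intensity against log time taken from 70 to 1610 s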). The note with it: recombinant KvBeta, 4-cyanobenzaldehyde reduction, at 10 µM, stronger effect = higher value.
Chain of Voltage-gated potassium channel subunit beta-2 (Rattus norvegicus) (P62483 whole entry, looked up): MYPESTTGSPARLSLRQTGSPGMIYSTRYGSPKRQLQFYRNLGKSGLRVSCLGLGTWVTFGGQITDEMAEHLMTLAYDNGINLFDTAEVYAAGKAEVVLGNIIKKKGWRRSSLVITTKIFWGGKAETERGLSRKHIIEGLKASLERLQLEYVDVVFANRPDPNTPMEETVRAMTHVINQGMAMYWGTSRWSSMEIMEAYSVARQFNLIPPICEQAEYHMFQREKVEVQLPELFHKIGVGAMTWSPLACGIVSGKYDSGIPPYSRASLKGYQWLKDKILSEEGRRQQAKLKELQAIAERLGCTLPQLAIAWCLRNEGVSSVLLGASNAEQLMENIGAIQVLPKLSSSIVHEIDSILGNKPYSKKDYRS
For assay [5] the target is unchanged. Put plainly: enhancers of rat Kvbeta2 NADPH turnover – biochemical, NADPH fluorescence, primary screen (AID 623;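 active means NADPH fluorescence slope more negative than the mean of all samples by about 3 SD, 99.7% confidence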;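 further: fluorescence intensity change per second fitted from 20 to 320 s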). The note with it: Recombinant KvBeta, NADPH fluorescence decrease slope, 10 min; at 10 µM; stronger effect = lower value.
Assay [6] deals with Alpha-2C adrenergic receptor (Homo sapiens) (UniProt P18825). Kind of assay: compounds altering alpha2C-coupled GIRK flux – cell-based, HEK293 alpha2C/GIRK1/2, thallium flux, primary screen (AID 624;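 active means fluorescence slope after compound addition differing from the mean of all screened samples at 99.7% confidence, in either direction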;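 further: slope of fluorescence ratio to pre-addition baseline per second over 15 to 24 s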). The note with it: thallium flux BTC fluorescence, at 10 µM, actives lie on both sides.
Chain of Alpha-2C adrenergic receptor (Homo sapiens) (P18825 whole entry, looked up): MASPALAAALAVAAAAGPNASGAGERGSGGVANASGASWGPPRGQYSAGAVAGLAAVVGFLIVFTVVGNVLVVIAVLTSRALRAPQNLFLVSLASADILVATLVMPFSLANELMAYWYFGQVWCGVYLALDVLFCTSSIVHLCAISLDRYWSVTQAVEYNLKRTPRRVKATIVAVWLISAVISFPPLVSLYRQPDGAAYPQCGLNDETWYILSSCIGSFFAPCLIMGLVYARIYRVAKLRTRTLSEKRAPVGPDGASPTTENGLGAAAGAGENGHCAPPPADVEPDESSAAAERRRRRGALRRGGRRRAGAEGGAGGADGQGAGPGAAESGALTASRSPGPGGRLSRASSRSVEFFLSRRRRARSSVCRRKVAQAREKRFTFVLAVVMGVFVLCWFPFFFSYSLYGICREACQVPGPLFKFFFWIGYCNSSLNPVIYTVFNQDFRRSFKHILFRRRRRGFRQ
The nature of assay [7]: blockers of RIG-like receptor reporter activation – cell-based, Sendai virus stimulus, luciferase, 10K MLSCN set, TLR/RLR signaling modifier project, primary screen (AID 602276;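 active means inhibition at or above 50% at 10 µM; inactive means inhibition below 50%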;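 further: firefly luciferase from ISG56 promoter only with Renilla not read in this screen; 0% = Sendai virus plus DMSO and 100% = medium plus DMSO without virus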). As to conditions: HEK293 RL24 IRF3 luciferase reporter, at 10 µM, stronger effect = higher value.
Assay [8] can be described thus: TLR3 IRF3 reporter activation blockers – cell-based, poly I:C stimulus, luciferase, 10K MLSCN set, primary screen (AID 602277;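 active means inhibition of the reporter signal at or above 50%; inactive means inhibition below 50%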). The note with it: HEK293-TLR3 RL24 IRF3 luciferase reporter, at 10 µM, stronger effect = higher value.

Calls of active or inactive are those of the source.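 How the source made its calls, unless noted: active means inhibition above 20% together with a positive visual image hit; inconclusive means visual image hit but inhibition not above 20%; inactive means no visual image hit.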

As for `CCOC(=O)c1cc2sc(C)cc2n1C(C)C(=O)OCC` (centres undefined), the cell count in assay [1] is 291. The inhibition in assay [1] was 0.5% (inactive); in assay [3], -48.6% (inactive); in assay [7], 18.2% (inactive); in assay [8], 20.3% (inactive). Also, the inhibition of aggregation in assay [2] is -7% (inactive). The nuclei count in assay [2] came to 106%; in assay [3] it was 123%. Further, the fluorescence slope in assay [4] was -0.607 (inactive). Besides, the NADPH fluorescence slope in assay [5] is -3.9e-05 (inactive). The slope in assay [6] is 0.00348 (inactive).

As for `CC(C)NC(=O)CSCc1ccccc1Cl`, the cell count in assay [1] came to 350. Besides, the inhibition in assay [1] is 12.5% (inactive); in assay [3] it was -0.7% (inactive); in assay [7], 9.82% (inactive); in assay [8], 0.78% (inactive). Besides, the inhibition of aggregation in assay [2] is 6.1% (inactive). For the same compound, the nuclei count in assay [2] was found to be 100%; in assay [3] it was 110%. In addition, the fluorescence slope in assay [4] is -0.5 (inactive). Moreover, the NADPH fluorescence slope in assay [5] is -1.3e-05 (inactive). In assay [6], the slope is 0.00508 (inactive).

In the case of `CCc1nnc(SCc2cn3c(C)cc(C)nc3n2)n1N`, in assay [1], the cell count came to 571. Moreover, the inhibition was -13.6% (inactive) in assay [1], 2.4% (inactive) in assay [3], -4.74% (inactive) in assay [7] and 4.52% (inactive) in assay [8]. For the same compound, the inhibition of aggregation in assay [2] is -13.3% (inactive). Further, the nuclei count in assay [2] stood at 104%; in assay [3], 143%. Moreover, the fluorescence slope in assay [4] was -0.284 (inactive). Besides, in assay [5], the NADPH fluorescence slope was -5.4e-06 (inactive). The slope in assay [6] was 0.00669 (inactive).

Regarding `CCN(CC)c1ccc2cc(-c3nc4ccccc4[nH]3)c(=O)oc2c1`, the cell count in assay [1] is 437. The inhibition in assay [1] is 11.7% (inactive); in assay [3], -74.3% (inactive); in assay [7], 20.9% (inactive); in assay [8] it was 32.6% (inactive). In addition, in assay [2], the inhibition of aggregation was 90.2% (active). The nuclei count in assay [2] was found to be 98.9%; in assay [3], 116%. In addition, the fluorescence slope in assay [4] is -0.313 (inactive). The NADPH fluorescence slope in assay [5] was 4.5e-05 (inactive). For the same compound, the slope in assay [6] is 0 (active).

As to `COc1cccc(N(C(C)=O)c2nc(C)cc(C)c2C#N)c1`, the cell count in assay [1] came to 278. Also, the inhibition in assay [1] is 13.4% (inactive); in assay [3], -47.7% (inactive); in assay [7], 17.6% (inactive); in assay [8], 28.7% (inactive). In assay [2], the inhibition of aggregation was -28.3% (inactive). The nuclei count in assay [2] is 113%; in assay [3], 102%. Also, the fluorescence slope in assay [4] is -0.557 (inactive). Also, the NADPH fluorescence slope in assay [5] is -1.8e-05 (inactive). In addition, the slope in assay [6] is 0.00529 (inactive).

On to `COc1ccc2cc3cc(C(=O)NCC4CCCO4)oc3nc2c1` (centres undefined), for which, in assay [1], the cell count came to 323. The inhibition in assay [1] is -7.8% (inactive); in assay [3] it was -20.5% (inactive); in assay [7], -11.2% (inactive); in assay [8], -36.3% (inactive). The inhibition of aggregation in assay [2] was 3.3% (inactive). The values for the nuclei count in assay [2] and in assay [3] were 56.8% and 108%, respectively. For the same compound, the fluorescence slope in assay [4] is -0.0444 (active). Besides, in assay [5], the NADPH fluorescence slope was -1.4e-06 (inactive). The slope in assay [6] was 0.00645 (inactive).

Take `CCOCCCNC(=O)Cn1cc2c(n1)CCCCC2`: in assay [1], the cell count was 486. For the same compound, the inhibition in assay [1] was -2.3% (inactive); in assay [3], -25.4% (inactive); in assay [7], 3.75% (inactive); in assay [8] it was 19.9% (inactive). Also, the inhibition of aggregation in assay [2] was 19.4% (inactive). Moreover, the nuclei count turned out to be 88.9% in assay [2] and 109% in assay [3]. Also, the fluorescence slope in assay [4] is -0.605 (inactive). For the same compound, the NADPH fluorescence slope in assay [5] is -1.2e-05 (inactive). Moreover, the slope in assay [6] is 0.00693 (inactive).

Consider `CCOC(=O)c1ccc(N2Cc3cc(C)c(C)cc3C2)cc1O`, for which the cell count in assay [1] turned out to be 744. Moreover, the inhibition in assay [1] was 2.9% (inactive); in assay [3], -36.2% (inactive); in assay [7] it was -26.7% (inactive); in assay [8], -52.7% (inactive). The inhibition of aggregation in assay [2] was 6.2% (inactive). The nuclei count in assay [2] was 92.7%; in assay [3], 119%. The fluorescence slope in assay [4] was -0.457 (inactive). The NADPH fluorescence slope in assay [5] was -1.3e-05 (inactive). For the same compound, in assay [6], the slope was 0.00595 (inactive).

For the compound `CCOc1cccc2cc(C(=O)N3CCN(C/C=C/c4ccccc4)CC3)c(=O)oc12`, the cell count in assay [1] worked out at 596. For the same compound, the inhibition was -3.6% (inactive) in assay [1], -80.4% (inactive) in assay [3], 1.41% (inactive) in assay [7] and -10.8% (inactive) in assay [8]. For the same compound, in assay [2], the inhibition of aggregation was -2.4% (inactive). For the same compound, the figures for the nuclei count in assay [2] and in assay [3] were 103% and 133%, respectively. For the same compound, the fluorescence slope in assay [4] was -0.236 (inactive). In addition, the NADPH fluorescence slope in assay [5] is -4e-05 (inactive). Besides, the slope in assay [6] is 0.00413 (inactive).

Regarding `N#Cc1c2n(c(=O)[nH]c1=O)CCCCC2`, in assay [1], the cell count is 270. Moreover, the inhibition in assay [1] is 14.4% (inactive); in assay [3], 16.1% (inactive); in assay [7] it was -7.37% (inactive); in assay [8] it was 0.231% (inactive). Besides, in assay [2], the inhibition of aggregation was 18.2% (inactive). The nuclei count turned out to be 113% in assay [2] and 110% in assay [3]. In assay [4], the fluorescence slope was -0.5 (inactive). The NADPH fluorescence slope in assay [5] was -0.000252 (inactive). Further, the slope in assay [6] is 0.00665 (inactive).

Take `COCCN1Cc2cccc(C(=O)Nc3cccnc3)c2C1=O`: the cell count in assay [1] was found to be 649. Also, the inhibition in assay [1] was -26.5% (inactive); in assay [3], -39.6% (inactive); in assay [7] it was 6.71% (inactive); in assay [8], 5.54% (inactive). The inhibition of aggregation in assay [2] was -6.7% (inactive). The nuclei count in assay [2] and in assay [3] was 100% throughout. The fluorescence slope in assay [4] is -0.503 (inactive). Also, the NADPH fluorescence slope in assay [5] is -0.000182 (inactive). Also, the slope in assay [6] is 0.00506 (inactive).

On to `COc1ccc(N2CCN(CCCNC(=O)C3(S(=O)(=O)c4ccc(Cl)cc4)CC3)CC2)cc1`, for which, in assay [1], the cell count amounted to 447. The inhibition in assay [1] is -6.2% (inactive); in assay [3] it was -86% (inactive); in assay [7], -9.9% (inactive); in assay [8] it was -1.93% (inactive). Besides, the inhibition of aggregation in assay [2] is 8.8% (inactive). The nuclei count was 101% in assay [2] and 115% in assay [3]. Also, the fluorescence slope in assay [4] is -0.565 (inactive). Besides, the NADPH fluorescence slope in assay [5] was 1.2e-05 (inactive). The slope in assay [6] was 0.00533 (inactive).

With `Cc1cc(C)c(C)c(OCC(=O)NCC2CCCO2)c1` (centres undefined), in assay [1], the cell count came out at 371. Also, the inhibition in assay [1] was -13.5% (inactive); in assay [3] it was -65.1% (inactive); in assay [7] it was -5.32% (inactive); in assay [8] it was 21% (inactive). In addition, the inhibition of aggregation in assay [2] is -15% (inactive). Also, the nuclei count in assay [2] came out at 97.1%; in assay [3], 110%. In addition, the fluorescence slope in assay [4] is -0.521 (inactive). Also, in assay [5], the NADPH fluorescence slope is -3.4e-05 (inactive). Moreover, the slope in assay [6] is 0.0063 (inactive).

For `Cc1ccc(NCC(O)C(O)C(O)CO)cc1C` (centres undefined), the cell count in assay [1] is 516. The inhibition in assay [1] was 0.6% (inactive); in assay [3] it was -52.4% (inactive); in assay [7], 8.39% (inactive); in assay [8], 8.99% (inactive). Further, in assay [2], the inhibition of aggregation is 1.3% (inactive). Also, the nuclei count in assay [2] is 115%; in assay [3] it was 128%. Moreover, the fluorescence slope in assay [4] is -0.455 (inactive). For the same compound, the NADPH fluorescence slope in assay [5] is 5.8e-07 (inactive). The slope in assay [6] is 0.00562 (inactive).
